hNpr1 antagonist: human Npr1 receptor antagonism | HEK293 hNpr1 GloSensor cGMP, ANP-stimulated luminescence | Potency, µM (titrated, usually from 46.3 µM), inactives show at the top dose activity change, negative = inhibition, usual class: inhibitors | 1.6% of 76,000 active | AID 1347048; calls by dose curve; note: % is set by controls: 0 for no effect and ±100 for the full control effect; nearly all actives have a fitted effect of over 60% in size
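HEK293 cells stably expressing human Npr1 and cGMP GloSensor pGS-40F, loaded 2 h with 2% GloSensor reagent, given compound 30 min at room temperature. Luminescence read before and 20 min after 0.1 nM hNppA.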
HEK cytotox: HEK 293 cell cytotoxicity; HEK 293 viability, ATP luminescence (CellTiter-Glo), 48-72 h; Potency, µM (highest dose often 115 µM), for the others: at the highest dose activity change, negative = cytotoxicity, actives largely listed as inhibitors; 6.6% of 94,000 active; note: % is set by controls: 0 for no effect and ±100 for the full control effect; nearly all actives have a fitted effect of over 60% in size
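Viability of HEK 293 cells, plated at 250 cells/well, was judged by cellular ATP after compound treatment for 48 or 72 hr. Luminescence was imaged 10 min after CellTiter-Glo addition at room temperature.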
GPT2 inh: inhibitors of human GPT2 alanine aminotransferase; Q8TD30; Recombinant GPT2, coupled pyruvate oxidase/HRP Amplex Red fluorescence; Potency, µM (series often up to 57.7 µM), inactives show at the top dose activity change, negative = inhibition, usual class: inhibitors; 0.25% of 100,000 active; note: % is set by controls: 0 for no effect and ±100 for the full control effect; nearly all actives have a fitted effect of over 60% in size
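Inhibition is scored from Amplex Red fluorescence generated when pyruvate oxidase and HRP act on pyruvate released by GPT2. Reactions contain 10ng/uL enzyme, 250uM a-KG and 2mM L-alanine and run 30 min at room temperature.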
Luciferase inh: blocks purified firefly luciferase enzyme activity; P08659; purified P. pyralis luciferase, luminescence, biochemical; Potency, µM (doses to about 115 µM), usual class: inhibitors; 2.5% of 76,000 active; AID 1347043; note: % is set by controls: 0 for no effect and ±100 for the full control effect; nearly all actives have a fitted effect of over 65% in size
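Inhibitors were tested against purified firefly luciferase in a biochemical, low-substrate format (both substrates at 10uM) and luminescence measured with a CCD imager.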
3T3 cytotox: cytotoxic compounds in NIH 3T3 cells; NIH 3T3 viability, CellTiter-Glo ATP luminescence, 48-72 h; Potency, µM (titrated, usually from 96.7 µM), inactives show at the highest dose activity change, negative = cytotoxicity, usual class: inhibitors; 4.3% of 94,000 active; note: % is set by controls: 0 for no effect and ±100 for the full control effect; nearly all actives have a fitted effect of over 55% in size
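Viability of NIH 3T3 cells after 48 or 72 hr compound treatment at 37 °C was assessed by CellTiter-Glo, with luminescence imaged following a 10 min room-temperature step.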
NPR1 antag cnf: confirmation of human Npr1 natriuretic peptide receptor antagonists. shares compounds with hNpr1 antagonist. Potency, µM (titrated, usually from 57.6 µM), without a hit: at the top dose activity change, negative = inhibition, most hits filed as inhibitors. HEK293 hNpr1 cGMP GloSensor luminescence, ANP-stimulated. 76% of 1,400 active; calls by dose curve; note: nearly all actives have a fitted effect of over 70% in size
NPR2 antag: hNpr2 antagonism, selectivity versus Npr1; 67% of 1,400 active; shares compounds with hNpr1 antagonist; Potency, µM (doses to about 57.6 µM), for the others: at the top dose activity change, negative = inhibition, actives largely listed as inhibitors; HEK293 hNpr2 GloSensor cGMP luminescence, CNP-stimulated; AID 1347046; calls by dose curve; note: nearly all actives have a fitted effect of over 70% in size
FLuc inh counter: counter-screen for Npr1 antagonists: firefly luciferase inhibitors; shares compounds with hNpr1 antagonist; purified FLuc enzyme, luminescence, Km substrate; Potency, µM (highest dose often 57.6 µM), for inactives: top-dose activity change, negative = inhibition, usual class: inhibitors; 0.7% of 1,400 active; AID 1347047; note: 0% is about no effect
GloSensor ctrl: reduces cGMP signal in GloSensor control cells; shares compounds with hNpr1 antagonist; AID 1347051; HEK293 GloSensor cGMP, SNP-stimulated, luminescence; 69% of 1,400 active; Potency, µM (highest dose often 57.6 µM), for inactives: at the highest dose activity change, negative = inhibition, most hits filed as inhibitors; calls by dose curve; note: % is set by controls: 0 for no effect and ±100 for the full control effect; nearly all actives have a fitted effect of over 70% in size
The depositor's hits bear a star; [ ] = remark or other dose. Only some compounds are listed: those with a hit (about 10% of all), similar ones and a draw of the others. Unless noted, calls come from the whole dose curve; as a rule, active = well fitted curve in the direction sought with a large enough effect; inconclusive = small, poorly fitted or top-dose-only effect, or another doubt; inactive = no such curve, though single readings can be large; an effect the other way counts as inactive or inconclusive. Potency is the fitted concentration of half-maximal effect.

Screening Cc1noc(C)c1-c1cc2c(cc(C)n2C)c(NC2CCN(C)CC2)n1 returned hNpr1 antagonist -2.1%[70.6 µM], HEK cytotox inconclusive, GPT2 inh inactive, Luciferase inh inactive and 3T3 cytotox inconclusive.
Screening CC(C)c1nc(-c2ccc(OC3CCN(C(=O)c4cc(F)ccc4F)C3)cc2)no1 (configuration not stated) returned hNpr1 antagonist 11.2µM*, HEK cytotox 20µM*, GPT2 inh -14.6%, Luciferase inh inactive, 3T3 cytotox inconclusive, NPR1 antag cnf 10.9µM*, NPR2 antag 13.7µM*, FLuc inh counter 1.4% and GloSensor ctrl 10.9µM*.
Cc1ccc(C2Cn3nnc(C(=O)N4CCN(C(=O)c5cccc(Cl)c5)CC4)c3CO2)cc1 (configuration not stated) was read as hNpr1 antagonist inconclusive, HEK cytotox 31.6µM*, GPT2 inh inactive, Luciferase inh inactive, 3T3 cytotox inconclusive, NPR1 antag cnf 15.3µM*, NPR2 antag 21.7µM*, FLuc inh counter 1.6% and GloSensor ctrl 13.7µM*.
`Cc1ccc(OCC(=O)N2CCCC(c3nn(C)c(=O)n3C(C)C)C2)cc1` (configuration not stated) gave hNpr1 antagonist 14.1µM*, HEK cytotox inconclusive, GPT2 inh -11.0%, Luciferase inh inactive, 3T3 cytotox -27.6%, NPR1 antag cnf 24.3µM*, NPR2 antag inconclusive, FLuc inh counter 2.0% and GloSensor ctrl 24.3µM*.
For CCCNC(=O)C1CCc2sc(C(=O)N(C)C)cc2C1 (configuration not stated) the results were hNpr1 antagonist -2.6%, HEK cytotox 0.2%, GPT2 inh -2.0%, Luciferase inh inactive and 3T3 cytotox -2.9%.
For CC1=C(C(=O)OC(C)(C)C)C(c2ccccc2)N2C(CC(=O)NCc3ccco3)=CSC2=N1 (configuration not stated) the results were hNpr1 antagonist -20.1%, HEK cytotox inconclusive, GPT2 inh inactive, Luciferase inh inactive and 3T3 cytotox inconclusive.
COc1ccc(C(=O)N2CCC3(CC2)N=C(c2ccc(Cl)cc2)NO3)cc1 was read as hNpr1 antagonist 10µM*, HEK cytotox inconclusive, GPT2 inh inactive, Luciferase inh inactive, 3T3 cytotox -15.5%, NPR1 antag cnf 17.2µM*, NPR2 antag 19.3µM*, FLuc inh counter -13.2% and GloSensor ctrl 9.68µM*.
Screening Cc1noc(C)c1C(=O)N1CC(n2cc(COCc3ccccc3)nn2)C1 returned HEK cytotox -22.5%, GPT2 inh inactive and 3T3 cytotox -22.1%.
Screening COc1ccc(CN2CCN3C(=O)N(Cc4ccc(OC)cc4)C[C@H]3C2)cc1 returned hNpr1 antagonist 14.1µM*, HEK cytotox inconclusive, GPT2 inh -4.1%[88.5 µM], Luciferase inh inactive, 3T3 cytotox inconclusive, NPR1 antag cnf 12.5µM*, NPR2 antag 17.7µM*, FLuc inh counter -15.2%[86.2 µM] and GloSensor ctrl 14µM*.
Cc1ccc(-n2c(C3CCN(C(=O)Cc4cccc(C)c4)CC3)n[nH]c2=O)cc1 was read as hNpr1 antagonist 0.0%, HEK cytotox 8.9%, GPT2 inh 3.9%, Luciferase inh inactive and 3T3 cytotox inconclusive.
